From PubChem BioAssay (NCI)
Compounds without any hit were thinned out: in the full panel of roughly 83,000, 20% have a hit.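 Negative percent growth values reflect cell death: -40 means 40% of the cells present at the start died, and -100 means all died.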 Values without a mark were called inactive. Active and inactive are the calls of the source. The calls were made as follows: active = growth percent below 10; inactive = the rest.

What was measured:
Experiment in all cases: NCI-60 one-dose screen, 48 h (100 = growth as untreated, 0 = no growth, -100 = all killed)
Details in all cases: 10 µM unless noted
[1] = system: DU-145 prostate
[2] = system: K-562 leukemia
[3] = system: MALME-3M melanoma
[4] = system: MDA-MB-231 breast
[5] = system: RXF 393 renal
[6] = system: SF-268 CNS
[7] = system: SF-295 CNS
[8] = system: SF-539 CNS
[9] = system: UACC-257 melanoma
[10] = system: M14 melanoma

COc1ccc(-c2nc3cc(C(=O)NCc4ccccc4)ccc3n2C2CCCCC2)cc1
growth [1]: 82.8%
growth [2]: 41.1%
growth [3]: 102%
growth [4]: 77.5%
growth [5]: 90.2%
growth [6]: 79.4%
growth [7]: 51%
growth [8]: 60.2%
growth [9]: 96.7%
growth [10]: 78.1%

CCCCCN1C(=O)/C(=c2\sc3n(c2=O)C2C(NN=3)N(CC)C(=O)N2CC)c2ccccc21 (stereo not given)
growth [1]: -67.1% (active)
growth [2]: -71.9% (active)
growth [3]: -32.4% (active)
growth [4]: -30.8% (active)
growth [5]: -28.9% (active)
growth [6]: -2.82% (active)
growth [7]: -24.8% (active)
growth [8]: -90.2% (active)
growth [9]: 31.5%
growth [10]: -9.92% (active)

CCN(C)S(=O)(=O)Nc1cccc(Nc2ncnc3cc(NC(=O)CCl)ccc23)c1Cl
growth [1]: -49.8% (active)
growth [2]: 4.5% (active)
growth [3]: -51.7% (active)
growth [4]: -38.4% (active)
growth [5]: -11.9% (active)
growth [6]: 7.08% (active)
growth [7]: 15.3%
growth [8]: -40.3% (active)
growth [9]: 34.4%
growth [10]: 15.1%

CCC(C)(C)C(=O)O[C@H]1C[C@@H](C)C=C2C=C[C@H](C)[C@H](CC[C@@H]3CC(SCCN)CC(=O)O3)[C@H]21 (stereo not given in full)
growth [1]: 98.7%
growth [2]: 51.2%
growth [3]: 86.2%
growth [4]: 88.7%
growth [5]: 86.8%
growth [6]: 96.3%
growth [7]: 106%
growth [8]: 76.2%
growth [9]: 78%
growth [10]: 60.1%

N#Cc1c(-c2ccccc2)[nH]c2ncc(-c3ccccc3)n2c1=O
growth [1]: 99.7%
growth [2]: 98.7%
growth [3]: 91.5%
growth [4]: 76.3%
growth [5]: 102%
growth [6]: 91.7%
growth [7]: 78.2%
growth [8]: 89.9%
growth [9]: 94%
growth [10]: 91.3%

COC(=O)[C@]12CCC(C)(C)C[C@H]1[C@H]1/C(=N/OCCc3nn[nH]n3)C[C@@H]3[C@@]4(C)CC[C@H](OC(C)=O)C(C)(C)[C@@H]4CC[C@@]3(C)[C@]1(C)CC2
growth [1]: 53.8%
growth [2]: 24.5%
growth [3]: 40.4%
growth [4]: 48.5%
growth [5]: 70.1%
growth [6]: 45.5%
growth [7]: 25%
growth [8]: 44.7%
growth [9]: 16.5%
growth [10]: 48.4%

Cc1c(O)cc(-c2cnc(Nc3ccccc3)s2)c(O)c1C
growth [1]: 105%
growth [2]: 87.2%
growth [3]: 107%
growth [4]: 99.2%
growth [5]: 99.5%
growth [6]: 105%
growth [7]: 98.9%
growth [8]: 95%
growth [9]: 106%
growth [10]: 93.6%

COc1ccc2[nH]c(C(=O)N3CCN(C(=O)OCc4ccc5c(Cl)cc(Cl)c(O)c5n4)CC3)cc2c1
growth [1]: -88.6% (active)
growth [2]: 4.22% (active)
growth [3]: -94.4% (active)
growth [4]: -82.2% (active)
growth [5]: -92.9% (active)
growth [6]: -91.1% (active)
growth [7]: 34%
growth [8]: -99.3% (active)
growth [9]: -43.2% (active)
growth [10]: -66.4% (active)

Cc1cc(N2CCN(CC(=O)Nc3ccc4c(ccn4C)c3)CC2)nc(N2CCCCCC2)n1
growth [1]: 94.2%
growth [2]: 65.6%
growth [3]: 93.6%
growth [4]: 101%
growth [5]: 86.2%
growth [6]: 102%
growth [7]: 98.9%
growth [8]: 110%
growth [9]: 91.9%
growth [10]: 98.7%

O=C(Nc1cccc2ccccc12)NC1CC1
growth [1]: 141%
growth [2]: 107%
growth [3]: 123%
growth [4]: 113%
growth [5]: 107%
growth [6]: 120%
growth [7]: 116%
growth [8]: 122%
growth [9]: 106%
growth [10]: 103%

C#COc1cccc(Nc2c(C#N)cnc3ncc(NC(=O)CCl)cc23)c1
growth [1]: 33.2% [6.25 µM]
growth [2]: 6.93% [6.25 µM] (active)
growth [3]: 76.9% [6.25 µM]
growth [4]: 20.9% [6.25 µM]
growth [5]: 54% [6.25 µM]
growth [6]: 6.32% [6.25 µM] (active)
growth [7]: 42.1% [6.25 µM]
growth [8]: -7.95% [6.25 µM] (active)
growth [9]: 47.1% [6.25 µM]
growth [10]: 41.2% [6.25 µM]

c1cc2c(ccc3[nH]c(-c4ccc5[nH]ncc5c4)c4c(c32)CCCC4)n1
growth [1]: 66%
growth [2]: 2.93% (active)
growth [3]: 35.9%
growth [4]: 78.4%
growth [5]: 89.3%
growth [6]: 62.3%
growth [7]: 63.6%
growth [8]: 62.9%
growth [9]: 74.9%
growth [10]: 61.9%

O=C(c1nn(-c2ccccc2)c2c1CC(NCc1ccc(F)cc1)CC2)N1CCCCC1 (stereo not given)
growth [1]: 108%
growth [2]: 91%
growth [3]: 102%
growth [4]: 110%
growth [5]: 107%
growth [6]: 93%
growth [7]: 102%
growth [8]: 106%
growth [9]: 101%
growth [10]: 95.3%

O=C(Nc1ccc(Oc2cccc(Cl)c2)c(Cl)c1)c1cnccn1
growth [1]: 22.7%
growth [2]: 13.2%
growth [3]: 53.4%
growth [4]: 31.7%
growth [5]: -4.58% (active)
growth [6]: 54.3%
growth [7]: 41.2%
growth [8]: -35.2% (active)
growth [9]: 72.4%
growth [10]: 19.8%

CC(=O)Oc1ccc(C)cc1C
growth [1]: 110%
growth [2]: 101%
growth [3]: 104%
growth [4]: 104%
growth [5]: 114%
growth [6]: 104%
growth [7]: 106%
growth [8]: 99%
growth [9]: 106%
growth [10]: 103%

CC(C)c1ccc(C(=O)Nc2nc3ccc(O)c(CN(C)C)c3s2)cc1
growth [1]: 63.1%
growth [2]: 1.54% (active)
growth [3]: 71.4%
growth [4]: 44.8%
growth [5]: 97.4%
growth [6]: 87.2%
growth [7]: 96.3%
growth [8]: 69%
growth [9]: 50.9%
growth [10]: 26.8%

CC(=O)N1N=C(c2ccc(Nc3nc(Nc4ccccc4)nc(Nc4ccccc4)n3)cc2)CC1c1cccc([N+](=O)[O-])c1 (stereo not given)
growth [1]: 102%
growth [2]: 80.8%
growth [3]: 136%
growth [4]: 73.7%
growth [5]: -0.925% (active)
growth [6]: 109%
growth [7]: 104%
growth [8]: 89.8%
growth [9]: 92.3%
growth [10]: 94.8%

Cc1ccc(C[P+](c2ccccc2)(c2ccccc2)c2ccccc2)cc1
growth [1]: 7.44% (active)
growth [2]: 2.1% (active)
growth [3]: 10.1%
growth [4]: 18.7%
growth [5]: 16.6%
growth [6]: 15.5%
growth [7]: 2.31% (active)
growth [8]: 16.3%
growth [9]: 3.36% (active)
growth [10]: 5.62% (active)

COC(=O)/C=C1/SC(=Nc2cccc(OC)c2)N(CCc2c[nH]c3ccc(O)cc23)C1=O
growth [1]: 33.1%
growth [2]: 34.1%
growth [3]: 79.5%
growth [4]: 66.6%
growth [5]: 52.6%
growth [6]: 67%
growth [7]: 81.4%
growth [8]: 72.4%
growth [9]: 57.7%
growth [10]: 51.3%
